Reference: PubChem BioAssay (Tox21)
Inconclusive results are not listed. Values without a mark were called inactive. Activity calls are given as the source filed them. The call rests on the fitted dose curve.
On the % scale 0 is the no-effect control and ±100 the full control effect.

Test: qHTS assay to identify small molecule agonists or antagonists of the thyroid stimulating hormone receptor (TSHR) signaling pathway - wild type cell line counter screen (AID 1259384)
Conditions: HEK293 wild type, cAMP HTRF counter-screen, active compounds read high; series mostly up to 92.4 µM
From the text: U.S. Tox21 Program National Center for Advancing Translational Sciences [NCATS] NIH Chemical Genomics Center [NCGC] U.S. Environmental Protection Agency [EPA] National Institutes of Environmental Health Sciences [NIEHS] National Toxicology Program [NTP] U.S. Food and Drug Administration [FDA] Tox21 Assay Overview: TSHR is the receptor for thyrotropin (thyroid stimulating hormone or TSH), a member of the glycoprotein hormone family. TSH is released by the anterior pituitary gland and is the main regulator of thyroid gland growth and development. Upon binding circulating thyrotropin, a G-protein signal cascade activates adenylyl cyclase and […] cAMP concentration is increased. cAMP is a key second messenger involved extensively in cellular signal transduction pathways associated with the majority of G-protein coupled receptors (GPCRs). The activation of these GPCRs by neurotransmitters, lipids, nucleotides, peptides and hormones results in the activation or the inhibition of plasma membrane-bound adenylate cyclase through heterotrimeric G-proteins. A cell-based TSHR-Hek293 assay can be used to identify TSHR agonists. To eliminate the false positive compounds identified from screening a cell-based TSHR-Hek293 cell line, cAMP assay in a wild type Hek293 cells was used as a counter screening.
Tox21 Assay Protocol Summary: Hek293 cells (wild type) were dispensed at 800 cells/4 uL/well in 1536-well white plates using a Multidrop dispenser. After the assay plates were incubated at a 37 C/5% CO2 incubator for 18 hrs, 23 nL of compounds dissolved in DMSO, positive controls or DMSO only was transferred to the assay plate by a pin tool, followed by 1 ul medium containing Ro20-1724. After 30 min of incubation at room temperature, 2.5 ul/well of cAMP-d2 and 2.5 ul/well of anti-cAMP-cryptate were added respectively into the assay plates using a Flying Reagent Dispenser. The plates were incubated at room temperature for 1 hr. The fluorescence intensity in the plates was measured using an Envision plate reader. Each test compound was measured at 15 concentrations and in triplicates.
With `CNC(C)Cc1ccccc1OC` (stereo not given) the outcome was “inactive”.
With `Brc1ccc(Oc2ccccc2)cc1` the outcome was “inactive”.
`NCC(CC(=O)O)c1ccc(Cl)cc1` (stereo not given) gave a cAMP activity change of 0.519% [at 0.349 µM].
With `CCCCN=C=O` the outcome was “inactive”.
In the case of `C=CC(=O)NCNC(=O)C=C`, the outcome is reported as “inactive”.
For `COCCOCCO`, the outcome was “inactive”.
In the case of `CCOP(=S)(OCC)SCSCC`, the outcome is reported as “inactive”.
For `CN(C)c1ccc(N(C)C)cc1`, the outcome was “inactive”.
With `S=C=NCc1ccccc1` the outcome was “inactive”.
With `CCOc1nc(F)cc2nc(S(=O)(=O)Nc3c(Cl)cccc3Cl)nn12` the outcome was “inactive”.
In the case of `CC(C)(CCl)C(=O)Cl`, the outcome is reported as “inactive”.
With `COC(=O)C(C)N(C(=O)Cc1ccccc1)c1c(C)cccc1C` (stereo not given) the outcome was “inactive”.
In the case of `O=[N+]([O-])c1ccccc1CCl`, the outcome is reported as “inactive”.
With `CO/N=C(/C(=O)OC)c1ccccc1COc1ccccc1C` the outcome was “inactive”.
In the case of `CC(C)N(CCC(C(N)=O)(c1ccccc1)c1ccccn1)C(C)C` (stereo not given), the outcome is reported as “inactive”.
With `C=CCN1CC[C@]23c4c5ccc(O)c4O[C@H]2C(=O)CC[C@@]3(O)[C@H]1C5` the outcome was “inactive”.
In the case of `COc1nn(CSP(=S)(OC)OC)c(=O)s1`, the outcome is reported as “inactive”.
In the case of `O=S1OC[C@@H]2[C@H](CO1)[C@]1(Cl)C(Cl)=C(Cl)[C@@]2(Cl)C1(Cl)Cl` (stereo not given in full), the outcome is reported as “inactive”.
In the case of `C#CCOC(C(=O)OCCN(C)C)(c1ccccc1)c1ccccc1`, the outcome is reported as “inactive”.
In the case of `C=CC(=O)OC`, the outcome is reported as “inactive”.
For `Clc1cc(C(Cl)(Cl)Cl)cnc1Cl`, the outcome was “inactive”.
In the case of `CCCCCCCCCCOC(=O)c1ccccc1C(=O)OCCCCCCCCCC`, the outcome is reported as “inactive”.
With `Clc1ccc(C2(Cn3cncn3)CC(Br)CO2)c(Cl)c1` (stereo not given) the outcome was “inactive”.
With `CC1C(=O)C[C@]2(C(C)C)C[C@H]12` (stereo not given in full) the outcome was “inactive”.
With `Brc1ccccc1` the outcome was “inactive”.
In the case of `CCC(C)(NC(=O)c1cc(Cl)c(C)c(Cl)c1)C(=O)CCl` (stereo not given), the outcome is reported as “inactive”.
With `CCOS(C)(=O)=O` the outcome was “inactive”.
In the case of `IC(I)=C(I)I`, the outcome is reported as “inactive”.
In the case of `COP(=S)(Oc1cc(Cl)c(Br)cc1Cl)c1ccccc1` (stereo not given), the outcome is reported as “inactive”.
For `CC1CC(CC2CCC(N)C(C)C2)CCC1N` (stereo not given), the outcome was “inactive”.
In the case of `OC(c1ccc(Cl)cc1)(c1ccc(Cl)cc1)c1cccnc1`, the outcome is reported as “inactive”.
With `O=Cc1ccc2c(c1)OCO2` the outcome was “inactive”.
In the case of `O=C(Nc1ccccc1)Nc1ccnc(Cl)c1`, the outcome is reported as “inactive”.
In the case of `Cc1ccc2ccccc2c1`, the outcome is reported as “inactive”.
For `C=CC(=O)OC(C)(C)C`, the outcome was “inactive”.
For `CN1C(=O)NC(=O)C(C)(C2=CCCCC2)C1=O` (stereo not given), the outcome was “inactive”.
For `NS(=O)(=O)C(F)(F)C(F)(F)C(F)(F)C(F)(F)C(F)(F)C(F)(F)C(F)(F)C(F)(F)F`, the outcome was “inactive”.
With `CC(C)N(C(=O)COc1nnc(C(F)(F)F)s1)c1ccc(F)cc1` the outcome was “inactive”.
In the case of `C=CC(=O)OCC(C)C`, the outcome is reported as “inactive”.
With `Nc1nc(=S)[nH][nH]1` the outcome was “inactive”.
